Only some compounds are listed: those with a hit (about 1.2% of all), similar ones and a draw of the others.
TrxR1 inh – rat TrxR1 inhibition | recombinant rTrxR1, NADPH fluorescence consumption, selenite substrate | O89049 | actives 1% (n = 390,000) | Potency, µM (doses to about 114 µM), actives largely listed as inhibitors; also: nearly all actives have a fitted effect of over 65% in size
Target sequence (O89049 whole entry, looked up): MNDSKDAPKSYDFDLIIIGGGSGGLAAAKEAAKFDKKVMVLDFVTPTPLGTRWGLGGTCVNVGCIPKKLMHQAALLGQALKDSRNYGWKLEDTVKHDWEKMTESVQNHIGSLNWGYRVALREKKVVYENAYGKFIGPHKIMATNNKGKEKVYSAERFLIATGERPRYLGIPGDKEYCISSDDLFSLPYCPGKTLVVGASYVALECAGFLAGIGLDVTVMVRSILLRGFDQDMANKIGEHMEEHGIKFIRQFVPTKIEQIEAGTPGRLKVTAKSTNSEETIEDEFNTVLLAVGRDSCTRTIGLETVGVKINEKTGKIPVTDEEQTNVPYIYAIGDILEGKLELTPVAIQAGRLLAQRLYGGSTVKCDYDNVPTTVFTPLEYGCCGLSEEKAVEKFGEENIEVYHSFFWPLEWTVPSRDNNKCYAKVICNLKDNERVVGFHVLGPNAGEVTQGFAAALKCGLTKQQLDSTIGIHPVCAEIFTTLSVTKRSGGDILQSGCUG
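Rat TrxR1 (90 nM in the dispensed reagent) was pre-reduced with 400 uM NADPH for 5 min at room temperature, then incubated with compound for 15 min. After 400 uM selenite was added, NADPH fluorescence (Ex 340/Em 450 nm) was followed for 8 min.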
PI4K2A inh – blocks human PI4K2A kinase activity | Q9BTU6 | purified PI4K2A, ADP-Glo luminescence, 1 h; active compounds read low | activity change, negative = inhibition, % at 76.9 µM | actives 0.13% (n = 420,000) | AID 1346378; in the data active = activity change below about -50%; inconclusive = mostly about -30% to -49%
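ADP-Glo luminescence measured ADP generated by PI4K2A enzyme (4 ug/mL before mixing) with 1.2 mM PI substrate (pre-mix) and 300 microM ATP (pre-mix). Tris pH7.5 buffer with MgCl2, Triton X-100; 1 h reaction at ambient temperature.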
TrxR1 substrate – rat thioredoxin reductase 1 substrate activity; O89049; purified TrxR1 substrate turnover, NADPH consumption readout; Potency, µM (top dose mostly 114 µM); actives 0.01% (n = 390,000); AID 588456; also: nearly all actives have a fitted effect of over 50% in size
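Rat TrxR1, dispensed at 90 nM, was prereduced with 400 uM NADPH (final) for 5 min at ~22 deg C, then incubated with compound 15 min before 400 uM selenite. A first-read NADPH fluorescence drop versus no-compound background flagged substrates.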
GALK inhibitor – blocks human galactokinase activity; Purified GALK, Kinase-Glo residual ATP luminescence; actives 0.007% (n = 270,000); Potency, µM (top dose mostly 57.5 µM), hits mostly inhibitors
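Human GALK (5 nM) with 35 uM ATP and 100 uM galactose in 20 mM HEPES pH 8.0, 5 mM MgCl2, 60 mM NaCl, 1 mM DTT, 0.01% BSA. After 1 h at room temperature, leftover ATP was read by Kinase-Glo Plus luminescence.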
PKM2 activator – PKM2 (human) enzyme activation; P14618; Potency, µM (highest dose often 57.5 µM), most hits filed as activators; actives 0.34% (n = 260,000); purified PKM2, Kinase-Glo ATP luminescence, activation; response scale: 0% is enzyme alone, no compound; also: nearly all actives have a fitted effect of over 55% in size
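hPK-M2, >95% pure; 0.1 mM ADP / 0.5 mM PEP final; imidazole pH7.2 buffer w/ 7 mM MgCl2, 50 mM KCl; 1 h RT; Kinase-Glo lum. Intermediate enzyme activity for dual inhibitor/activator qHTS.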
Numbers stand for hits; i = inactive; ? = inconclusive; nt = no result given; ! = a repeat was not active; [ ] = remark or other dose. Unless noted, calls follow the shape of the dose curve; as a rule, active = well fitted curve in the direction sought with a large enough effect; inconclusive = small, poorly fitted or top-dose-only effect, or another doubt; inactive = no such curve, though single readings can be large; an effect the other way counts as inactive or inconclusive.

SMILES | TrxR1 inh | PI4K2A inh | TrxR1 substrate | GALK inhibitor | PKM2 activator
CCNC(=O)C/C(C)=N/NC(=O)C1CCCCC1 | i | i | i | i | i
CCOC(=O)[C@@]12CN(C(=O)OC(C)(C)C)CC=C1N(Cc1ccc(OC)cc1)C(=O)[C@H]2CC(=O)N1CCCCC1 | nt | i | nt | nt | nt
COc1ccc(-c2c(C#Cc3ccsc3)c3cc(-c4ccc5[nH]ccc5c4)ccc3n2C)cc1 | i | i | i | nt | nt
Cc1cnc2c(C)ccc(C)c2c1/C=C/c1ccc(N(C)C)cc1 | i | nt | i | nt | nt
COc1ccc(C(=O)Oc2cc(N)n(S(=O)(=O)c3ccccc3)n2)cc1 | i | i | i | i | i
COc1ccc(OCC(=O)N2CCN(c3cccc(Cl)c3)CC2)cc1 | i[11.4 µM] | i | i[11.4 µM] | i | i
Cc1ccc(C(c2cc(Cl)c3cccnc3c2O)N2CCN(C)CC2)cc1 (stereo unspecified) | 4.5µM | i | i | i | i
CS(=O)(=O)c1ncc(Cl)c(C(=O)Nc2ccc3ccccc3c2)n1 | 13µM | i | i | i | ?
Nc1nc(SCC(=O)Nc2ccc(Br)cc2F)n[nH]1 | i | i | i | i | 22.4µM
CN(C)c1nc(C=C(C#N)C#N)c(Cl)n1-c1ccc(F)cc1 | 4.47µM | i | i | i | i
COc1cc(O)oc1C=Nc1ccc(Cl)cc1 | i | i | i | i | i
CC1=C(C#N)C(=O)NC(=O)/C1=C\c1ccc(-c2cc(C)c(C)cc2[N+](=O)[O-])o1 | 14µM | i | i | i | ?
COc1ccc(Cl)cc1NC(=O)c1c(NCc2ccc(C)o2)sc2c1CCCCC2 | ? | i | i | nt | nt
O=C(CSc1nc(-c2ccccc2)c2ccccc2n1)Nc1ccc(F)cc1 | i | i | i | nt | nt
CC1CCC(NC(=O)COC(=O)c2ccc3ncsc3c2)CC1 (stereo unspecified) | i | i | i | nt | nt
COC(=O)c1cc(C(C)c2ccccc2O)n2ccccc12 (stereo unspecified) | nt | i | nt | nt | nt
CCOc1ccc(N2C(=O)CS(=O)(=O)C23C(=O)N(Cc2cccc(Cl)c2)c2ccccc23)cc1 (stereo unspecified) | i | i | i | nt | nt
Cc1cccc(C#Cc2ccccc2)n1 | i | -50! | i | nt | nt
Cc1ccc2cc(CN(C)S(C)(=O)=O)c(=O)[nH]c2c1 | i | i | i | i | i
CCOc1ccc(CN(C)C(=O)CCl)cc1 | 17.8µM | i | i | i | i
NS(=O)(=O)c1ccc(NCC2COc3ccccc3O2)c([N+](=O)[O-])c1 (stereo unspecified) | i | i | i | i | 20µM
COc1ccc(OC)c(NC(=O)c2c(NCc3ccc(C)o3)sc3c2CCCCC3)c1 | 14.1µM | i | i | nt | nt
CCOC(=O)c1ccc(NC(=O)Cn2nc(SC)c(S(=O)(=O)c3ccc(Cl)cc3)c2N)cc1 | i | i | i | nt | nt
Cc1ccc(S(=O)(=O)CCC(=O)c2ccc(O)cc2O)cc1 | 7.08µM | i | i | i | i
Nc1ccc(N2CCCCC2)cc1N1CCCCC1 | ? | i | i | i | ?
SMILES | TrxR1 inh | PI4K2A inh | TrxR1 substrate | GALK inhibitor | PKM2 activator
O=C(Nc1ccc(F)c(F)c1)c1cnn2c1NC(=C1CC1)C=C2C(F)(F)F | i | nt | i | nt | nt
COC(=O)Cc1[nH]n(-c2nc3ccccc3s2)c(=O)c1C(C)=O | i | -53.0 | i | i | i
CC1=C(CC(=O)O)c2cc(F)ccc2/C1=C/c1ccc(S(C)=O)cc1 (stereo unspecified) | 35µM | i | i | i | nt
O=C(Nc1ccccc1)c1nc(S(=O)(=O)Cc2ccccc2F)ncc1Cl | ? | nt | i | nt | nt
CC(C)CN(CCCNC(=O)CN1C(=O)COc2ccc(S(=O)(=O)N3CCCC3)cc21)CC(C)C | i | i | i | i | i
CC(C)CN(CCCNC(=O)CN1C(=O)COc2ccc(S(=O)(=O)N3CCCCCC3)cc21)CC(C)C | 56.2µM! | i | i | i | nt
CCCCCOC(=O)c1[nH]c2c(c1C)C(=O)CC(c1ccco1)C2 (stereo unspecified) | i | i | i | nt | 16µM
COc1ccc(N2C(=O)CC(Sc3ccccc3C(=O)O)C2=O)c([N+](=O)[O-])c1 (stereo unspecified) | 71µM | i | i | i | 20µM
Nc1cccc2c1C(=O)N(C(=O)/C=C/c1cccc(Br)c1)C2=O | 20µM | i | i | i | i
Cn1cnc([N+](=O)[O-])c1C(=O)Nc1cccc([N+](=O)[O-])c1 | i | i | i[0.0914 µM] | i | i
O=C(CSc1ccc2nnc(-c3ccccn3)n2n1)NCc1ccco1 | 45µM | i | i | i | i
C=CS(=O)(=O)c1sc(Cl)c(N2CCOCC2)c1[N+](=O)[O-] | 0.32µM | i | i | i | i
O=C1CN(C(=O)COC(=O)c2ccc(N3CCCCCC3)c([N+](=O)[O-])c2)c2ccccc2N1 | i | i | i | i | ?
